Laboratory results from the antibiotic and cytotoxicity screens of Wong et al. (2023).
Among all 39,000 compounds or so, about 3,300 (8.5%) were called active. For the sample, actives were picked, then their nearest neighbours and some compounds at random.

Each molecule was assayed on HepG2 (assay: cytotoxicity call (relative viability < 0.9)). Settings: 10 µM.

| SMILES | cytotoxicity call |
| --- | --- |
| O=C(C[C@@H]1C[C@H]2c3cc(NC(=O)NC4CCCC4)ccc3O[C@H]2[C@H](CO)O1)NCc1ccc(Oc2ccccc2)cc1 | inactive |
| C[C@@H]1CCCCO[C@H](CN(C)C(=O)Nc2cccc3ccccc23)[C@H](C)CN([C@H](C)CO)C(=O)c2cc(NS(C)(=O)=O)ccc2O1 | active |
| C[C@@H]1CN([C@@H](C)CO)C(=O)Cc2cc(NC(=O)CCN3CCOCC3)ccc2O[C@H]1CN(C)Cc1ccncc1 | inactive |
| C[C@@H]1CCCCO[C@H](CN(C)C(=O)Nc2ccc(F)cc2)[C@@H](C)CN([C@H](C)CO)C(=O)c2cc(NC(=O)Nc3ccccc3)ccc2O1 | inactive |
| COCC(=O)N1C[C@H](C)[C@H](OC)CN(C)C(=O)c2ccc(NC(=O)c3ccc(OC)cc3)cc2OC[C@H]1C | inactive |
| c1ccc2cc3nc4c(ccc5ccccc54)nc3cc2c1 | inactive |
| O=C(C[C@@H]1C[C@H]2c3cc(NS(=O)(=O)c4ccc(F)cc4)ccc3O[C@H]2[C@H](CO)O1)NCCc1ccccc1 | inactive |
| CCCCC1C(=O)N(c2ccccc2)N(c2ccc(O)cc2)C1=O (stereo not given) | active |
| CCCNC(=O)COc1cccc([C@@H](CCc2ccc(OC)c(OC)c2)OC(=O)[C@@H]2CCCCN2C(=O)C(=O)C(C)(C)CC)c1 | active |
| C[C@@H]1CN([C@H](C)CO)C(=O)c2cc(NC(=O)CCN3CCOCC3)ccc2O[C@@H]1CN(C)S(=O)(=O)c1ccc(F)cc1 | inactive |
| C[C@@H]1CN([C@H](C)CO)C(=O)Cc2cc(NC(=O)CCC(F)(F)F)ccc2O[C@H]1CN(C)Cc1ccc(-c2ccccc2)cc1 | active |
| C[C@@H]1CCCCO[C@H](CN(C)S(=O)(=O)c2ccc(F)cc2)[C@H](C)CN([C@H](C)CO)C(=O)c2cc(NC(=O)Nc3cccc4ccccc34)ccc2O1 | inactive |
| COc1oc(C(=O)NC2CCCCC2)c(-c2ccc(Cl)cc2)c1S(=O)(=O)c1ccc(Cl)cc1 | inactive |
| C[C@H]1CN([C@@H](C)CO)C(=O)CCCn2nncc2CO[C@H]1CN(C)S(=O)(=O)c1ccc(-n2cccn2)cc1 | inactive |
| O=C1N(Cc2ccccc2)Cc2ccccc2C[C@]12N=C(c1ccc(OCCCO)cc1)O[C@@H]2c1ccccc1 | inactive |
| COc1c(OC)c2occc2c2oc(=O)ccc12 | inactive |
| N#C[C@H](N)c1ccc(Cl)cc1 | inactive |
| COc1ccccc1CN1C(=O)c2ccccc2[C@](Cc2ccccc2I)(C(=O)O)[C@@H]1c1ccc(CO)cc1 | inactive |
| C[C@H](CO)N1C[C@H](C)[C@H](CN(C)Cc2ccc(C(F)(F)F)cc2)Oc2ccc(NC(=O)CCCCCC(=O)Nc3ccccc3N)cc2C1=O | inactive |
| O=C(C[C@H]1CC[C@H]2[C@@H](COC[C@@H](O)CN2Cc2cc(F)ccc2F)O1)N[C@H]1CCN(Cc2ccccc2)C1 | active |
| C[C@H]1CN([C@@H](C)CO)C(=O)Cc2cc(NC(=O)Cc3ccccc3)ccc2O[C@@H]1CN(C)Cc1ccc(-c2ccccc2)cc1 | inactive |
| CS(=O)(=O)OCCCCOS(C)(=O)=O [listing 2 of 2 here] | inactive |
| C[C@H](CO)N1C[C@H](C)[C@H](CN(C)Cc2ccc(Oc3ccccc3)cc2)OCc2ccccc2-c2ccccc2C1=O | inactive |
| CS(=O)(=O)OCCCCOS(C)(=O)=O [listing 1 of 2 here] | inactive |

| SMILES | cytotoxicity call |
| --- | --- |
| CC(C)NC(=O)N(C)C[C@H]1Oc2ccc(NC(=O)Cc3ccccc3)cc2C(=O)N([C@H](C)CO)C[C@H]1C | inactive |
| CCCCN(CCCC)CC[C@@H](O)c1cc2c(Cl)cc(Cl)cc2c2cc(C(F)(F)F)ccc12 | inactive |
| COc1ccc(CN(C)C[C@H]2OCCCC[C@H](C)Oc3ccc(NS(=O)(=O)c4ccccc4)cc3C(=O)N([C@H](C)CO)C[C@H]2C)cc1 | inactive |
| C[C@@H]1CCCCO[C@@H](CN(C)S(C)(=O)=O)[C@H](C)CN([C@H](C)CO)C(=O)c2cc(N(C)C)ccc2O1 | inactive |
| O=C(C[C@@H]1C=C[C@H](NC(=O)C2CCC2)[C@H](CO)O1)NCCCN1CCOCC1 | inactive |
| C[C@@H]1CN([C@H](C)CO)C(=O)c2cc(NC(=O)NC3CCCCC3)ccc2O[C@H]1CN(C)Cc1ccc(-c2ccccc2)cc1 | inactive |
| O=C(C[C@H]1C[C@@H]2c3cc(NC(=O)NC4CCCC4)ccc3O[C@@H]2[C@H](CO)O1)NCc1ccc(-c2ccccc2)cc1 | active |
| C[C@H](CO)N1C[C@H](C)[C@@H](CN(C)Cc2cccc(C(=O)O)c2)Oc2ncc(C#CC(C)(C)O)cc2C1=O | inactive |
| Cl.Nc1c2c(nc3ccccc13)CCCC2 | active |
| Nc1ncccc1-c1nc2ccc(-c3ccccc3)nc2n1-c1ccc(C2(N)CCC2)cc1 | active |
| Cc1ccccc1NC(=O)CC(C)C | inactive |
| O=C(C[C@@H]1CC[C@H](NC(=O)Nc2ccc3c(c2)OCO3)[C@@H](CO)O1)NCCCN1CCOCC1 | inactive |
| CCCCCCC#C[Si](O[C@H](c1ccccc1)c1cn(Cc2cccc(Cl)c2)nn1)(C(C)C)C(C)C | inactive |
| Cc1noc(C)c1S(=O)(=O)Nc1ccc2c(c1)CC(=O)N([C@H](C)CO)C[C@@H](C)[C@@H](CN(C)C(=O)Nc1ccccc1)O2 | inactive |
| CCCNC(=O)N1C[C@]2(CCN(CC2)S(=O)(=O)c2ccccc2)c2c(n(c3cc(ccc23)OC)C)[C@H]1CO | inactive |
| C[C@@H]1CCCCO[C@H](CN(C)C(=O)Nc2cccc3ccccc23)[C@@H](C)CN([C@@H](C)CO)C(=O)c2cc(NS(C)(=O)=O)ccc2O1 | inactive |
| C[C@@H]1CCCCO[C@@H](CN(C)Cc2ccc3c(c2)OCO3)[C@@H](C)CN([C@@H](C)CO)C(=O)c2cc(NS(=O)(=O)c3cccs3)ccc2O1 | inactive |
| C[C@@H]1CN([C@@H](C)CO)S(=O)(=O)c2ccc(-c3ccncc3)cc2O[C@@H]1CN(C)C(=O)c1cccc(F)c1 | inactive |
| C[C@H](CO)N1C[C@H](C)[C@@H](CN(C)Cc2cccc3c2OCCCO3)OCc2ccccc2-c2c(n(C)c3ccccc23)C1=O | inactive |
| C[C@H]1CCCCO[C@H](CN(C)Cc2ccc(C(=O)O)cc2)[C@@H](C)CN([C@@H](C)CO)C(=O)c2cc(NS(=O)(=O)c3ccc(Cl)cc3)ccc2O1 | inactive |
| Cc1cc(C(=O)Nc2cccc3c2O[C@@H](CN(C)Cc2ccc(C(=O)O)cc2)[C@@H](C)CN([C@H](C)CO)C3=O)n(C)n1 | inactive |
| COc1ccc(CN(C)C[C@@H]2OCCCC[C@@H](C)Oc3ccc(NS(=O)(=O)c4ccc(Cl)cc4)cc3C(=O)N([C@H](C)CO)C[C@H]2C)cc1 | inactive |
| C[C@@H]1CN([C@@H](C)CO)C(=O)c2cccc(NC(=O)CCCCCC(=O)Nc3ccccc3N)c2O[C@H]1CN(C)Cc1ccc(C(F)(F)F)cc1 | inactive |
| O=C(C[C@H]1C[C@@H]2c3cc(NC(=O)NC4CCCC4)ccc3O[C@@H]2[C@@H](CO)O1)NCc1ccc(Oc2ccccc2)cc1 | inactive |

| SMILES | cytotoxicity call |
| --- | --- |
| C[C@H](CO)N1C[C@H](C)[C@@H](CN(C)C(=O)c2ccncc2)OCCCC[C@H](C)Oc2ccc(NS(=O)(=O)c3cn(C)cn3)cc2C1=O | inactive |
| Cc1cccc2ccccc12 | inactive |
| C[C@H]1CCCCO[C@@H](CN(C)Cc2ccccc2)[C@@H](C)CN([C@@H](C)CO)C(=O)c2cc(NC(=O)Nc3ccc(F)cc3)ccc2O1 | active |
| Cc1ccc(S(=O)(=O)N(C)C[C@@H]2Oc3ccc(NS(=O)(=O)c4c(C)noc4C)cc3CC(=O)N([C@@H](C)CO)C[C@H]2C)cc1 | inactive |
| C[C@@H]1CCCCO[C@H](CN(C)C(=O)Cc2ccccc2)[C@H](C)CN([C@H](C)CO)C(=O)c2cc(NC(=O)CCC(F)(F)F)ccc2O1 | inactive |
| COc1ccc(COCC23Oc4ccccc4[C@H]([C@H]2CO)n2c(c4ccccc4c(-c4ccccc4)c2=O)N3C)cc1 | active |
| COc1ccc(CN2C[C@@H](C)[C@H](OC)CN(C)C(=O)c3cc(NC(=O)c4nc5ccccc5s4)ccc3OC[C@@H]2C)cc1 | active |
| CNC(=O)C[C@@H]1CC[C@H]2[C@@H](COC[C@H](O)CN2C(=O)c2ccc3c(c2)OCO3)O1 | inactive |
| C[C@H]1CN([C@@H](C)CO)C(=O)c2cccc(NC(=O)Nc3ccc(F)cc3)c2O[C@@H]1CN(C)C(=O)Nc1ccc(C(F)(F)F)cc1 | inactive |
| COc1ccc(CN(C)C[C@H]2Oc3c(NS(=O)(=O)c4c(C)noc4C)cccc3C(=O)N([C@H](C)CO)C[C@H]2C)cc1 | inactive |
| C[C@@H]1CN([C@H](C)CO)C(=O)c2cc(NS(=O)(=O)c3ccccc3)ccc2O[C@@H]1CN(C)S(=O)(=O)c1ccc(F)cc1 | inactive |
| N=C(N)NCCS | inactive |
| COc1ccc2c3c([nH]c2c1)[C@@H](CO)N(C[C@]13CCN(CC1)C(=O)Nc1ccc(cc1)F)C(=O)c1ccc(cc1)F | inactive |
| COc1ccc(S(=O)(=O)N(C)C[C@@H]2Oc3ccc(NC(=O)CCCN(C)C)cc3C(=O)N([C@@H](C)CO)C[C@H]2C)cc1 | inactive |
| CCO[C@H]1OC(C(=O)N2CCN(Cc3ccc4c(c3)OCO4)CC2)=C[C@@H](c2ccc(C(F)(F)F)cc2)[C@@H]1CCCOC(=O)NCCCCCC(=O)NO | inactive |
| C[C@@H]1CCCCO[C@H](CN(C)S(=O)(=O)c2ccccc2)[C@H](C)CN([C@@H](C)CO)C(=O)c2cc(NC(=O)Nc3ccc(C(F)(F)F)cc3)ccc2O1 | active |
| C[C@H]1CN([C@@H](C)CO)C(=O)Cc2cc(NC(=O)C3CC3)ccc2O[C@@H]1CN(C)Cc1ccc(Oc2ccccc2)cc1 | inactive |
| COc1ccc2c(c(Br)c(C(=O)O)n2CCCOc2cccc3ccccc23)c1-c1ccccc1C | inactive |
| C[C@@H]1CCCCO[C@@H](CN(C)Cc2ccncc2)[C@@H](C)CN([C@@H](C)CO)C(=O)c2cc(NC(=O)Nc3ccc(F)cc3)ccc2O1 | inactive |
| C[C@H](CO)N1C[C@H](C)[C@H](CN(C)C(=O)NC2CCCCC2)Oc2ccc(NC(=O)Cn3cnnn3)cc2CC1=O | inactive |
| C[C@@H]1CN([C@H](C)CO)C(=O)c2cccc(NS(=O)(=O)c3cccs3)c2O[C@@H]1CN(C)S(=O)(=O)c1cccs1 | inactive |
| C[C@H](CO)N1C[C@H](C)[C@H](CN(C)Cc2ccc(C(=O)Nc3ccccc3N)cc2)Oc2ccc(NC(=O)C3CCCCC3)cc2CC1=O | inactive |
